Source: PubChem BioAssay (EPA / NIEHS)
Inconclusive results are not listed. Activity calls are given as the source filed them. Rule for the calls: active = hit-call score of the fitted dose curve at least 0.9, where 1 is the maximum; inconclusive = response in the unintended direction; inactive = score below 0.9.

These compounds were tested against Glucocorticoid receptor (Homo sapiens) (UniProt P04150) (assay: NVS_NR_hGR: NovaScreen (NVS) Nuclear Receptor Binding Assay for human Glucocorticoid Receptor (GR) (AID 2283363);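 for AC50: activity is loss of specific radioligand binding signal relative to DMSO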).
Chain of Glucocorticoid receptor (Homo sapiens) (P04150 whole entry, looked up): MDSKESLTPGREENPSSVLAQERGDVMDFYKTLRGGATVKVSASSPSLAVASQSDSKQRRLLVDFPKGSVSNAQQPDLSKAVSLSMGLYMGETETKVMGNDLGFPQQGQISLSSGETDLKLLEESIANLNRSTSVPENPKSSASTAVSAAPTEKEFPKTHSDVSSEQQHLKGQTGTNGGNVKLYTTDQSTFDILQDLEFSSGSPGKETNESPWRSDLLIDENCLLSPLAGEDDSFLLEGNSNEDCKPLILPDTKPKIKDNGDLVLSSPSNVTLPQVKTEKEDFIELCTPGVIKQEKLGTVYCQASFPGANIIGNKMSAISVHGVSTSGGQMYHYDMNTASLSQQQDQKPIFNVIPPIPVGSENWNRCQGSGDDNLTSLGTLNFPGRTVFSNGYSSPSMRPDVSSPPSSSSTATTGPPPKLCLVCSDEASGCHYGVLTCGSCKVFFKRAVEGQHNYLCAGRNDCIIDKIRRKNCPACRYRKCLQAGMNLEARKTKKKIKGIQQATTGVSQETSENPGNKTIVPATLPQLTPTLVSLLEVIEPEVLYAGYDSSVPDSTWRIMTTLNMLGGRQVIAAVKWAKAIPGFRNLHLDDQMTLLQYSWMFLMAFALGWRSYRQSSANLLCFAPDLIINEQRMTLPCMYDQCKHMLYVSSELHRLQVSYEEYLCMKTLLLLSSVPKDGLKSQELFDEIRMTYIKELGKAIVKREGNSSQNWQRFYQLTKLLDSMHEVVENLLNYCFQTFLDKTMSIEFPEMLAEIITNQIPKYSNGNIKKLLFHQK
Method in brief: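 Competitive displacement of a labelled ligand was measured on cell-free receptor preparations after 16 h exposure. Initial testing used 25 uM in duplicate with plate controls; confirmed actives went into concentration series.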

Structure (SMILES)	outcome	AC50
CCCN(CCOc1c(Cl)cc(Cl)cc1Cl)C(=O)n1ccnc1	inactive	
N#Cc1c(Cl)c(Cl)c(Cl)c(C#N)c1Cl		0.177 µM (active)
O=C(O)COc1ccc(Cl)cc1Cl	inactive	
CCOc1nc(NC)nc(NC(=O)NS(=O)(=O)c2ccccc2C(=O)OC)n1	inactive	
O=S1OCC2C(CO1)C1(Cl)C(Cl)=C(Cl)C2(Cl)C1(Cl)Cl (configuration not stated)		2.29 µM (active)
COc1nn(CSP(=S)(OC)OC)c(=O)s1	inactive	
O=[N+]([O-])/N=C1\NCCN1Cc1ccc(Cl)nc1	inactive	
CC[C@H](C)[C@H]1O[C@]2(C=C[C@@H]1C)C[C@@H]1C[C@@H](C/C=C(\C)[C@@H](O[C@H]3C[C@H](OC)[C@@H](O[C@H]4C[C@H](OC)[C@@H](O)[C@H](C)O4)[C@H](C)O3)[C@@H](C)/C=C/C=C3\CO[C@@H]4[C@H](O)C(C)=C[C@@H](C(=O)O1)[C@]34O)O2 (tested in a mixture with another compound)		8.5 µM (active)
O=[N+]([O-])c1c(Cl)c(Cl)c(Cl)c(Cl)c1Cl	inactive	
CC1(C)C(C=C(Cl)Cl)C1C(=O)OC(C#N)c1ccc(F)c(Oc2ccccc2)c1 (configuration not stated)		7.25 µM (active)
Oc1cc(Cl)ccc1Oc1ccc(Cl)cc1Cl	inactive	

Each compound was assayed against Nuclear receptor subfamily 1 group I member 2 (Homo sapiens) (UniProt O75469) (assay: NVS_NR_hPXR: NovaScreen (NVS) Nuclear Receptor Binding Assay for human Pregnane X Receptor (PXR) (AID 2283365);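 note: a drop in FRET signal versus DMSO baseline means the compound binds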).
Chain of Nuclear receptor subfamily 1 group I member 2 (Homo sapiens) (O75469 whole entry, looked up): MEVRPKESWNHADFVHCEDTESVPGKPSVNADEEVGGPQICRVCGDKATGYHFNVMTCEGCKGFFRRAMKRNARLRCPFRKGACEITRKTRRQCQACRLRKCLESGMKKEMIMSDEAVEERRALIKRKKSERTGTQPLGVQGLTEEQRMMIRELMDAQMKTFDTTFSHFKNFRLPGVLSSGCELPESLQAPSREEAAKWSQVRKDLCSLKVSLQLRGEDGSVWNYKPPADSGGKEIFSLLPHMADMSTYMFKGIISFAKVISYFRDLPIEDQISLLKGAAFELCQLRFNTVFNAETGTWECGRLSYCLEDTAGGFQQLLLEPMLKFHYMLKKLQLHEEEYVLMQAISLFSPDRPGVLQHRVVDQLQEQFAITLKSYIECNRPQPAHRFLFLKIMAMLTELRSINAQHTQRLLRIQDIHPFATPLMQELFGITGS
Experimental: NVS_NR_hPXR is a biochemical, single-readout assay that uses extracted gene-proteins in a cell-free assay. Measurements were taken 2 hours after chemical dosing in a 384-well plate.NVS_NR_hPXR is one of one assay component(s) measured or calculated from the NVS_NR_hPXR assay. It is designed to make measurements of fluorescent resonance energy transfer, a form of binding reporter, as detected with fluorescent resonance energy transfer signals by Time-Resolved Fluorescence Resonance Energy Transfer (TR-FRET) technology.Data from the assay component NVS_NR_hPXR was analyzed into 1 assay endpoint. This assay endpoint, NVS_NR_hPXR, was analyzed in the positive analysis fitting direction relative to DMSO as the negative control and baseline of activity. Using a type of binding reporter, loss-of-signal activity can be used to understand changes in the binding as they relate to the gene NR1I2. Furthermore, this assay endpoint can be referred to as a primary readout, because the performed assay has only produced 1 assay endpoint. To generalize the intended target to other relatable targets, this assay endpoint is annotated to the nuclear receptor intended target family, where the subfamily is non-steroidal.
Binding assays used specific radioligands (tritiated, iodinated) with non-radioactive competitive displacement ligands in agonist or antagonist protocols (as indicated) and various reference compounds and inhibitors to titrate specific binding to receptors and transporters. Most enzyme assays (CYPs, kinases, phosphatases, proteases, HDACs) used recombinant protein and specific substrates (fluorescence mostly, some colorimetric and radioactive) and inhibitors, followed by a biochemical separation of substrate and product. All assays for the biochemical HTS were initially run in duplicate at a single concentration (10 uM for CYP450 assays and 25 uM for all others). […] Each assay was run with positive and negative controls, and concurrent controls on every plate. The follow-up (secondary) screen tested active chemical-pairs in concentration series, as well as a few additional assays not tested in the primary screen, some selected negative inactives, and several cases re-run in the concentration series for confirmatory purposes.

Structure (SMILES)	AC50	outcome
CC(C)(C)C(O)/C(=C\c1ccc(Cl)cc1Cl)n1cncn1 (configuration not stated)	0.281 µM (active)	
O=S(=O)(O)C(F)(F)C(F)(F)C(F)(F)C(F)(F)C(F)(F)C(F)(F)C(F)(F)C(F)(F)F	39.6 µM (active)	
ClC1C(Cl)C(Cl)C(Cl)C(Cl)C1Cl (configuration not stated)		inactive
CC(C)(C)C(O)C(Oc1ccc(Cl)cc1)n1cncn1 (configuration not stated)	25 µM (active)	

These compounds were tested against rat Androgen Receptor (AR), Ar (gene 24208) (UniProt P15207) (assay: NVS_NR_rAR: NovaScreen (NVS) Nuclear Receptor Binding Assay for rat Androgen Receptor (AR) (AID 2283366)).
Chain of rat Androgen Receptor (AR), Ar (gene 24208) (P15207 whole entry, looked up): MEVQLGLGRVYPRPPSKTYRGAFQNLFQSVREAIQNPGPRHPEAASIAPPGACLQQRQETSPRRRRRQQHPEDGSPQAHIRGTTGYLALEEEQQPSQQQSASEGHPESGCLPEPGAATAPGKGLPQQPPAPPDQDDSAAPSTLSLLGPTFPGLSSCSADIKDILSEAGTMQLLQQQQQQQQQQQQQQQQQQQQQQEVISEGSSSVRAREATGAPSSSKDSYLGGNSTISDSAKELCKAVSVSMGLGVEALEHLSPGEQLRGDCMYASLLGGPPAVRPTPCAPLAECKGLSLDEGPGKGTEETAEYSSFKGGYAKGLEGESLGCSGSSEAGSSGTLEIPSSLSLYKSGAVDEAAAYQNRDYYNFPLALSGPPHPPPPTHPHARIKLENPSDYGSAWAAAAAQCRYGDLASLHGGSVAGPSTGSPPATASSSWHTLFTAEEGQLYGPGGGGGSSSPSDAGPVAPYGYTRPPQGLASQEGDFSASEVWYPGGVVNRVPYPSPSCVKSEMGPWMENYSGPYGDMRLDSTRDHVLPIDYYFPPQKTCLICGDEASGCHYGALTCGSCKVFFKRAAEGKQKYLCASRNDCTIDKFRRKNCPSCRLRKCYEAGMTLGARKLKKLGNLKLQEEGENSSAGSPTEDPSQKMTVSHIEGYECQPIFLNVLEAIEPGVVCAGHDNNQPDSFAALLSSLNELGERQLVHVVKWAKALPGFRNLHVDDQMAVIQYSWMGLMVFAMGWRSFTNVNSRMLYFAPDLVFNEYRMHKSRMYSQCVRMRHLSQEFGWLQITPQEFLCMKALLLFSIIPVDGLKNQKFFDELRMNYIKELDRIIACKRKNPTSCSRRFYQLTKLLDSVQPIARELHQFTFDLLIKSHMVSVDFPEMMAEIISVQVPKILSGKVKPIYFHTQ
Method in brief: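 Cell-free radioligand binding on extracts of prostate from testosterone-pretreated rats, read by filter-based scintillation counting 18 h after dosing. Loss of bound signal fitted positively versus DMSO; primary screen in duplicate at 25 uM, actives followed up in concentration series.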

Structure (SMILES)	outcome	AC50
CCCN(CCC)c1c([N+](=O)[O-])cc(C(F)(F)F)cc1[N+](=O)[O-]	inactive	
O=C(O)CCCOc1ccc(Cl)cc1Cl	inactive	
CCOc1nc(NC)nc(NC(=O)NS(=O)(=O)c2ccccc2C(=O)OC)n1	inactive	
O=S1OCC2C(CO1)C1(Cl)C(Cl)=C(Cl)C2(Cl)C1(Cl)Cl (configuration not stated)	inactive	
O=[N+]([O-])/N=C1\NCCN1Cc1ccc(Cl)nc1	inactive	
Oc1ccc(Cl)cc1Cc1ccccc1		12.3 µM (active) [middle of 6 runs]
O=[N+]([O-])c1c(Cl)c(Cl)c(Cl)c(Cl)c1Cl	inactive	
